Where “and” joins values, the source holds several entries; their conditions need not be identical. Equal values may be shown once. Where a structure was tested more than once in an assay, its records may differ in their call. Calls of active or inactive are those of the source. Entries that show only a call come without a potency. Unless noted, calls come from the whole dose curve; as a rule, active = well fitted curve in the direction sought with a large enough effect in the repeat runs; inconclusive = weak or mixed curves; inactive = no such curve, though single readings can be large; an effect the other way counts as inactive or inconclusive.
Columns and labels:
[1] = qHTS assay to identify small molecule antagonists of the thyroid receptor (TR) signaling pathway (AID 743065); note: nearly all actives have a fitted effect of over 55% in size; note: potency is the fitted concentration of half-maximal effect; for activity, negative = inhibition: series mostly up to about 70 µM
In short: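 GH3.TRE-Luc rat pituitary cells carrying two TR response elements driving luciferase were plated for 4 h, given compound plus 1 nM T3 (final), and incubated 23.5 h at 37 C. ONE-Glo luminescence measured reporter inhibition; CellTiter-Fluor fluorescence tracked cytotoxicity.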

[2] = target: Estrogen receptor (Homo sapiens) (UniProt P03372); test: qHTS assay to identify small molecule antagonists of the estrogen receptor alpha (ER-alpha) signaling pathway (AID 743069; active = well fitted curve in the direction sought with a large enough effect in the signal ratio in the repeat runs, not every such curve was filed as active; inconclusive = weak or mixed curves, or effect the other way; inactive = no such curve, though single readings can be large or run the other way; the % refers to the signal ratio; note: potency is the fitted concentration of half-maximal effect)
In short: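 HEK293 cells stably carrying an ER-alpha-UAS-bla beta-lactamase reporter were pre-cultured overnight in 2% charcoal-stripped FBS medium. Test compounds in DMSO were added together with 17beta-estradiol for 18 hr at 37C. Read-out was fluorescence after 2 hr with LiveBLAzer B/G FRET substrate at room temperature.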

[3] = qHTS assay to identify small molecule antagonists of the estrogen receptor alpha (ER-alpha) signaling pathway - cell viability counter screen (AID 743074; calls by dose curve; note: nearly all actives have a fitted effect of over 45% in size; note: potency is the fitted concentration of half-maximal effect)
[4] = target: Estrogen receptor (Homo sapiens) (UniProt P03372); test: qHTS assay to identify small molecule agonists of the estrogen receptor alpha (ER-alpha) signaling pathway (AID 743075; calls by dose curve; note: potency is the fitted concentration of half-maximal effect)
[5] = target: Estrogen receptor (Homo sapiens) (UniProt P03372); test: qHTS assay to identify small molecule agonists of the estrogen receptor alpha (ER-alpha) signaling pathway using the BG1 cell line (AID 743079); note: nearly all actives have a fitted effect of over 20% in size; note: potency is the fitted concentration of half-maximal effect
[6] = qHTS assay to identify small molecule antagonists of the estrogen receptor alpha (ER-alpha) signaling pathway using the BG1 cell line - cell viability counter screen (AID 743081);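 note: compound given together with 17beta-estradiol as the ER stimulus; nearly all actives have a fitted effect of over 45% in size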; note: potency is the fitted concentration of half-maximal effect; for activity change, negative = cytotoxicity: series mostly up to about 70 µM
Aromatase (Homo sapiens) = Aromatase (Homo sapiens) (UniProt P11511); test: qHTS assay to identify aromatase inhibitors (AID 743083); note: nearly all actives have a fitted effect of over 55% in size; note: potency is the fitted concentration of half-maximal effect; for activity, negative = inhibition: series mostly up to about 70 µM
[7] = target: Aryl hydrocarbon receptor (Homo sapiens) (UniProt P35869); test: qHTS assay to identify small molecule that activate the aryl hydrocarbon receptor (AhR) signaling pathway (AID 743085); note: nearly all actives have a fitted effect of over 15% in size; note: potency is the fitted concentration of half-maximal effect;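 for activation: HG2L7.5c1 human HepG2 liver cells with stably integrated DRE-driven firefly reporter; series mostly up to about 70 µM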
In short: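 HepG2 cells (HG2L7.5c1) stably carrying a firefly luciferase reporter driven by 20 dioxin responsive elements were exposed to compound for 24 h at 37C after a 5 h settling period; luminescence rise (ONE-Glo) indicated activation.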

[8] = qHTS assay to identify small molecule that activate the aryl hydrocarbon receptor (AhR) signaling pathway - cell viability counter screen (AID 743086);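 note: HepG2 liver cells carrying the AhR DRE luciferase reporter; series mostly up to about 70 µM; nearly all actives have a fitted effect of over 45% in size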
In short: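 HepG2-AhR-luc (HG2L7.5c1) cells, 4000/well, were preincubated 5 h at 37C, exposed to compound in qHTS format for 24 hr at 37C, then given CellTiter-Fluor for 30 min; viability was read as fluorescence in the reporter wells.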

[9] = target: Peroxisome proliferator-activated receptor gamma (Homo sapiens) (UniProt P37231); test: qHTS assay to identify small molecule agonists of the peroxisome proliferator-activated receptor gamma (PPARg) signaling pathway (AID 743094; active = well fitted activation curve with a large enough effect in the signal ratio in the repeat runs, not every such curve was filed as active; inconclusive = weak or mixed curves, or effect the other way; inactive = no such curve, though single readings can be large or run the other way; the % refers to the signal ratio)
In short: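 Beta-lactamase FRET fluorescence was the read-out after a 1 h room-temperature substrate step, following 17 h compound treatment at 37C of HEK293H cells expressing a UAS-driven bla reporter responsive to PPARg.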

[10] = qHTS assay for small molecule agonists of the antioxidant response element (ARE) signaling pathway - cell viability counter screen (AID 743203; calls by dose curve; note: nearly all actives have a fitted effect of over 55% in size; note: potency is the fitted concentration of half-maximal effect)
In short: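 HepG2 cells carrying ARE-driven beta-lactamase; 2,000 cells/well; 5 hrs plating; compound pinned from DMSO; 16 hrs 37C/5% CO2; CellTiter-Glo added; 30 min RT; luminescence.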

[11] = qHTS assay to identify small molecule agonists of the peroxisome proliferator-activated receptor delta (PPARd) signaling pathway - cell viability counter screen (AID 743211); note: nearly all actives have a fitted effect of over 55% in size; note: potency is the fitted concentration of half-maximal effect
In short: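 PPARd-bla HEK293H cells (UAS-beta-lactamase reporter) were treated with compounds for 17 h at 37 C. Viability was then read in the same wells by CellTiter-Glo luminescence after 30 min at room temperature.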

[12] = qHTS assay to identify small molecule antagonists of the estrogen receptor alpha (ER-alpha) signaling pathway using the BG1 cell line (AID 743080; calls by dose curve; note: nearly all actives have a fitted effect of over 25% in size; note: potency is the fitted concentration of half-maximal effect)
In short: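 Antagonist mode: compounds in DMSO were pinned onto BG1-Luc-4E2 cells alongside 17beta-estradiol agonist, incubated 21.5 h, and ERE-driven luciferase measured with ONE-Glo. Cytotoxicity was multiplexed using CellTiter-Fluor fluorescence.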

[13] = qHTS assay to identify aromatase inhibitors - cell viability counter screen (AID 743084); note: potency is the fitted concentration of half-maximal effect
[14] = target: Peroxisome proliferator-activated receptor gamma (Homo sapiens) (UniProt P37231); test: qHTS assay to identify small molecule antagonists of the peroxisome proliferator-activated receptor gamma (PPARg) signaling pathway (AID 743191; calls by dose curve; note: nearly all actives have a fitted effect of over 30% in size; note: potency is the fitted concentration of half-maximal effect; for ratio activity, negative = inhibition: series mostly up to about 63 µM)
In short: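 GeneBLAzer PPARg UAS-bla HEK293H cells carrying a UAS-driven beta-lactamase reporter were plated at 3000 cells/well, preincubated 5 h at 37C, then given compound for 17 h at 37C; LiveBLAzer B/G FRET substrate was read after 1 h at room temperature.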

[15] = qHTS assay to identify small molecule antagonists of the peroxisome proliferator-activated receptor gamma (PPARg) signaling pathway - cell viability counter screen (AID 743194); note: nearly all actives have a fitted effect of over 55% in size; note: potency is the fitted concentration of half-maximal effect
In short: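 PPARg-UAS-bla HEK293H cells were plated, rested 5 h at 37 C, then treated with compounds plus rosiglitazone (50 nM final) for 17 h at 37 C; viability was then read by CellTiter-Glo luminescence after 30 min at room temperature.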

[16] = qHTS assay for small molecule agonists of the antioxidant response element (ARE) signaling pathway (AID 743202; active = well fitted activation curve with a large enough effect in the signal ratio in the repeat runs, not every such curve was filed as active; inconclusive = weak or mixed curves, or effect the other way; inactive = no such curve, though single readings can be large or run the other way; the % refers to the signal ratio; note: potency is the fitted concentration of half-maximal effect)
In short: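 Read-out: LiveBLAzer B/G FRET substrate fluorescence after 2 h at room temperature, following 16 h compound treatment at 37 C of HepG2 cells carrying an ARE-driven beta-lactamase reporter.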

[17] = qHTS assay for small molecule activators of the heat shock response signaling pathway - cell viability counter screen (AID 743209); note: nearly all actives have a fitted effect of over 50% in size; note: potency is the fitted concentration of half-maximal effect
In short: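 Luminescence from CellTiter-Glo, added after the beta-lactamase FRET read, gave the viability signal. Cells were HSE-bla HeLa treated with DMSO-dissolved compounds for 5 h at 37 C following overnight plating.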

[18] = test system: thyroid hormone receptor (rat, GH3 cells); test: qHTS assay to identify small molecule agonists of the thyroid receptor (TR) signaling pathway (AID 743066; calls by dose curve)
[19] = qHTS assay for small molecule activators of the heat shock response signaling pathway (AID 743210; active = well fitted activation curve with a large enough effect in the signal ratio in the repeat runs, with a control signal flat, not every such curve was filed as active; inconclusive = weak or mixed curves; the % refers to the signal ratio; note: series mostly up to about 63 µM)
In short: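 HSE-bla HeLa cells (beta-lactamase reporter under heat shock response elements) were exposed to compounds for 5 h at 37 C, then loaded with LiveBLAzer B/G FRET substrate for 2.5 h at room temperature before fluorescence reading.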

Sequence of Aromatase (Homo sapiens) (P11511 whole entry, looked up): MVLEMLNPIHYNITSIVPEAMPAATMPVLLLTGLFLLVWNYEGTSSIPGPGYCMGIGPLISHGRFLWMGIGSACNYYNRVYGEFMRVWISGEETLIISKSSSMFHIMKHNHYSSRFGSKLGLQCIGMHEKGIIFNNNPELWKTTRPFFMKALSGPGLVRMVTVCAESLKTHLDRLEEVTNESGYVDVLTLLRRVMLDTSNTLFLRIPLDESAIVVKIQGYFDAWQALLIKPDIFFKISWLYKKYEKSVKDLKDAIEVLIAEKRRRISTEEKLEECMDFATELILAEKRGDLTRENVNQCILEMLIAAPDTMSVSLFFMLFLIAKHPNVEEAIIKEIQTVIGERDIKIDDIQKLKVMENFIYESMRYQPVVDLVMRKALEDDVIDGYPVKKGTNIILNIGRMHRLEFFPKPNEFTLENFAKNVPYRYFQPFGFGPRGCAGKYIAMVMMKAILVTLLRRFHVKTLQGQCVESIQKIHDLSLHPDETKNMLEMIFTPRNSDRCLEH
Sequence of Estrogen receptor (Homo sapiens) (P03372 whole entry, looked up): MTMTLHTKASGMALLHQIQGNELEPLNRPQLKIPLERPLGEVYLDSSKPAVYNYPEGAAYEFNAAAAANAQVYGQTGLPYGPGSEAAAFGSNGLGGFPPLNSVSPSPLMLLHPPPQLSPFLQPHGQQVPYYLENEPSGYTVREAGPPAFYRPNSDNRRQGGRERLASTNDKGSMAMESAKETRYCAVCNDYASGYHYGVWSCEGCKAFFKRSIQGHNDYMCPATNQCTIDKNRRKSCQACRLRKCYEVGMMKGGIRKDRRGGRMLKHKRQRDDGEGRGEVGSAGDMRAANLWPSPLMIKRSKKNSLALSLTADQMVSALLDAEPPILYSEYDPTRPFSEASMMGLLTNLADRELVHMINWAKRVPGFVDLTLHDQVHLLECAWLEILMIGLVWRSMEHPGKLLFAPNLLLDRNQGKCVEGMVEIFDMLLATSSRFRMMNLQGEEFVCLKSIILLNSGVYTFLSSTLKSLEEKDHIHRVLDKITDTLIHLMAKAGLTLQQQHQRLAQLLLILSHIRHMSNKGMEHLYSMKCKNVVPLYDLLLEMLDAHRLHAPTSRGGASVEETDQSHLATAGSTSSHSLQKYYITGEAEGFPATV
Sequence of Peroxisome proliferator-activated receptor gamma (Homo sapiens) (P37231 whole entry, looked up): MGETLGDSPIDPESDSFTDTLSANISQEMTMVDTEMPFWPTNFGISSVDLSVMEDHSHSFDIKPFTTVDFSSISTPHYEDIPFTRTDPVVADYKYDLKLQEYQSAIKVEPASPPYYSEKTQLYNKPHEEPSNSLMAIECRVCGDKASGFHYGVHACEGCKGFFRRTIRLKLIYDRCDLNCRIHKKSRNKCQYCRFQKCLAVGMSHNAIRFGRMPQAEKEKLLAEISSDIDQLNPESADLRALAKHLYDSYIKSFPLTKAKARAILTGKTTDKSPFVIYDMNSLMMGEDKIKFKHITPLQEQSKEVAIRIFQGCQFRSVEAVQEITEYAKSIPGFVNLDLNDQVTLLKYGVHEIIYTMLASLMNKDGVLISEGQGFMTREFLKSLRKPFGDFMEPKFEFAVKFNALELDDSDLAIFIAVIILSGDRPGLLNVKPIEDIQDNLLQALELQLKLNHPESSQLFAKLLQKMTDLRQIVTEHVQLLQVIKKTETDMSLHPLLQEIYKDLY
Sequence of Aryl hydrocarbon receptor (Homo sapiens) (P35869 whole entry, looked up): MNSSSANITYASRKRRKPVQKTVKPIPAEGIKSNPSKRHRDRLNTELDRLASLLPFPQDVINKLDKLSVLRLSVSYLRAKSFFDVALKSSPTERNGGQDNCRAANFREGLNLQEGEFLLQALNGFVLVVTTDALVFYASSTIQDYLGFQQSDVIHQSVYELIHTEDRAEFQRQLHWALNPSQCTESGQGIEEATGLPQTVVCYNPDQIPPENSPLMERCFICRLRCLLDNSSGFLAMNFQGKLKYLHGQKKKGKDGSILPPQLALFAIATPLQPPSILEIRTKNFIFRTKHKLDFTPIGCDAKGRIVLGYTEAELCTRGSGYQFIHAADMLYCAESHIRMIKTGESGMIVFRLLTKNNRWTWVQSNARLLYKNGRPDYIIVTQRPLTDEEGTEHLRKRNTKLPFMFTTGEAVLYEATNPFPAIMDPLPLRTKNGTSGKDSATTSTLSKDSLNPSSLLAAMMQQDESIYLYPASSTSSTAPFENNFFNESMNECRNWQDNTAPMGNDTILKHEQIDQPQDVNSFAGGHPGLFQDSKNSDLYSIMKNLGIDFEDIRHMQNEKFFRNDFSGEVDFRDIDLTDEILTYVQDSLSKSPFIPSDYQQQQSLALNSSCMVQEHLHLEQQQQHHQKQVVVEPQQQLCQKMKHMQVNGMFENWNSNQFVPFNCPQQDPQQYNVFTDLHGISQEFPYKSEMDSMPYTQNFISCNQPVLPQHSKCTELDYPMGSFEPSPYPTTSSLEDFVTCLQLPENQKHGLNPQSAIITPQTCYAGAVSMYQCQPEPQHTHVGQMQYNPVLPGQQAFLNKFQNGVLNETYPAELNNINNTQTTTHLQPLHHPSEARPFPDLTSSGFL

SMILES: CCCCCCCCCCCCOC(=O)c1ccc(O)cc1
- Potency [1]: 27.5 µM (active)
- Potency [2]: 44 µM [inconclusive] (active)
- Potency [3]: inactive
- Potency [4]: inactive
- Potency [5]: inactive
- Potency [6]: inactive
- Potency (Aromatase (Homo sapiens)): 30.9 µM (active)
- Potency [7]: inactive
- Potency [8]: inactive
- Potency [9]: inactive
- Potency [10]: 61.6 µM (active)
- Potency [11]: 34.9 µM (active)

SMILES: CC(C)OC(=O)C(O)(CC(=O)O)CC(=O)O
- Potency [1]: inactive
- Potency [2]: inactive
- Potency [3]: inactive
- Potency [4]: inactive
- Potency [5]: inactive
- Potency [12]: inactive
- Potency [6]: inactive
- Potency (Aromatase (Homo sapiens)): inactive
- Potency [13]: inactive
- Potency [7]: inactive
- Potency [8]: inactive
- Potency [9]: inactive
- Potency [14]: inactive
- Potency [15]: inactive
- Potency [16]: inactive
- Potency [17]: inactive
- Potency [11]: inactive

SMILES: CCCC(=O)OC(C)(C)Cc1ccccc1
- Potency [1]: inactive
- outcome [18]: inactive
- Potency [3]: inactive
- Potency [6]: inactive
- Potency (Aromatase (Homo sapiens)): inactive
- Potency [13]: inactive
- Potency [7]: inactive
- Potency [8]: inactive
- Potency [15]: inactive
- Potency [16]: inactive
- Potency [10]: inactive
- Potency [17]: inactive
- Potency [11]: inactive

SMILES: OCC(F)(F)F
- Potency [1]: inactive
- outcome [18]: inactive
- Potency [3]: inactive
- Potency [6]: inactive
- Potency (Aromatase (Homo sapiens)): inactive
- Potency [13]: inactive
- Potency [7]: inactive
- Potency [8]: inactive
- Potency [14]: inactive
- Potency [15]: inactive
- Potency [16]: inactive
- Potency [10]: inactive
- Potency [17]: inactive
- Potency [11]: inactive

SMILES: C#CC1(O)CC[C@H]2[C@@H]3CCC4=CCCC[C@@H]4[C@H]3CC[C@@]21C (some centres undefined)
- Potency [1]: 30.6 µM (active)
- Potency [2]: inactive
- Potency [3]: inactive
- Potency [4]: 57.4 nM [inconclusive] (active) and 77.6 nM [inconclusive] (active)
- Potency [5]: 40.3 nM (active) and 21.7 nM (active)
- Potency [12]: inactive
- Potency [6]: inactive
- Potency (Aromatase (Homo sapiens)): inactive and 61.1 µM (active)
- Potency [13]: inactive and 54.5 µM (active)
- Potency [7]: inactive
- Potency [8]: inactive
- Potency [9]: inactive
- Potency [15]: 18.8 µM (active)
- Potency [10]: 61.1 µM (active) and 13.3 µM (active)
- Potency [17]: 11.9 µM (active)
- Potency [11]: 11.9 µM (active)

SMILES: OC12N=C(c3ccccc3)SC1Cc1cc(Cl)ccc12 (centres undefined)
- Potency [1]: 61.1 µM (active)
- Potency [2]: 54.9 µM [inhibitor] (active)
- Potency [3]: inactive
- Potency [4]: inactive
- Potency [5]: 27.3 µM (active)
- Potency [6]: inactive
- Potency (Aromatase (Homo sapiens)): inactive
- Potency [13]: inactive
- Potency [7]: 24.3 µM (active)
- Potency [9]: inactive
- Potency [15]: inactive
- Potency [10]: inactive
- Potency [17]: inactive

SMILES: CC/C=C\CCCCCO
- Potency [1]: inactive
- outcome [18]: inactive
- Potency [3]: inactive
- Potency [6]: inactive
- Potency [8]: inactive
- Potency [15]: inactive
- Potency [16]: inactive
- Potency [17]: inactive
- Potency [11]: inactive

SMILES: COc1cccc(OC)c1C(=O)O
- Potency [1]: inactive
- outcome [18]: inactive
- Potency [3]: inactive
- Potency [6]: inactive
- Potency [8]: inactive
- Potency [16]: inactive
- Potency [10]: inactive
- Potency [17]: inactive
- Potency [11]: inactive

SMILES: Sc1nc2ccccc2s1
- Potency [1]: inactive
- outcome [18]: inactive
- Potency [3]: inactive
- Potency [6]: inactive
- Potency [13]: inactive
- Potency [8]: inactive
- Potency [15]: inactive
- Potency [16]: inactive
- Potency [10]: inactive
- Potency [17]: inactive

SMILES: COc1ccc(NC(=O)CC(C)=O)cc1
- Potency [1]: inactive
- outcome [18]: inactive
- Potency [3]: inactive
- Potency [6]: inactive
- Potency (Aromatase (Homo sapiens)): inactive
- Potency [13]: inactive
- Potency [8]: inactive
- Potency [14]: inactive
- Potency [15]: inactive
- Potency [17]: inactive
- Potency [19]: inactive
- Potency [11]: inactive

SMILES: CCCCCCCCCCCCOCCOCCOCCOCCOCCOCCOCCOCCOCCO
- Potency [1]: 8.41 µM (active)
- Potency [3]: 10.7 µM (active)
- Potency [4]: inactive
- Potency [12]: 5.96 µM (active)
- Potency [6]: 23.7 µM (active)
- Potency (Aromatase (Homo sapiens)): 10.6 µM (active)
- Potency [13]: inactive
- Potency [17]: 29.8 µM (active)
- Potency [11]: 33.5 µM (active)

SMILES: CCCNCCC
- Potency [1]: inactive
- outcome [18]: inactive
- Potency [6]: inactive
- Potency (Aromatase (Homo sapiens)): inactive
- Potency [13]: inactive
- Potency [7]: inactive
- Potency [8]: inactive
- Potency [9]: inactive
- Potency [14]: inactive
- Potency [15]: inactive
- Potency [16]: inactive
- Potency [10]: inactive
- Potency [17]: inactive
- Potency [19]: inactive
- Potency [11]: inactive

SMILES: C#C[C@]1(OC(C)=O)CC[C@H]2[C@@H]3CCC4=C/C(=N/O)CC[C@@H]4[C@H]3CC[C@@]21CC
- Potency [1]: 21.1 µM (active)
- Potency [3]: inactive
- Potency [4]: 952 nM [inconclusive] (active)
- Potency [5]: 0.106 µM (active)
- Potency [12]: inactive
- Potency [6]: inactive
- Potency (Aromatase (Homo sapiens)): 23.7 µM (active)
- Potency [7]: inactive
- Potency [8]: inactive

SMILES: NC[C@H]1O[C@H](O[C@H]2[C@H](O[C@@H]3O[C@H](CO)[C@@H](O)[C@H]3O)C(O)[C@H](N)C[C@@H]2N)[C@H](N)[C@@H](O)[C@@H]1O (some centres undefined)
- Potency [1]: inactive
- outcome [18]: inactive
- Potency [3]: inactive
- Potency [6]: inactive
- Potency (Aromatase (Homo sapiens)): inactive
- Potency [13]: inactive
- Potency [8]: inactive
- Potency [9]: inactive
- ratio activity, negative = inhibition [14]: 1.19% [at 13.2 µM] (inactive)
- activity change, negative = cytotoxicity [15]: 8.9% [at 13.2 µM] (inactive)
- activation [16]: 0.127% [at 8.36 µM] (inactive)
- activity change, negative = cytotoxicity [17]: 4.74% [at 13.2 µM] (inactive)
- activation [19]: 1.22% [at 13.2 µM] (inactive)
- activity change, negative = cytotoxicity [11]: 8.47% [at 13.2 µM] (inactive)

SMILES: CC(C)=CCC1=C(O)c2ccccc2C(=O)C1=O
- Potency [1]: 0.171 µM (active)
- outcome [18]: inactive
- Potency [6]: 54.2 µM (active)
- Potency (Aromatase (Homo sapiens)): inactive
- Potency [7]: 54.2 µM (active)
- Potency [14]: 0.772 µM (active)
- Potency [15]: inactive
- Potency [10]: inactive
- Potency [17]: inactive
- Potency [19]: inactive
- Potency [11]: inactive

SMILES: Cc1cc(-c2ccc(N=Nc3cc(S(=O)(=O)O)c4ccccc4c3N)c(C)c2)ccc1N=Nc1cc(S(=O)(=O)O)c2ccccc2c1N
- Potency [1]: 27.4 µM (active)
- outcome [18]: inactive
- Potency [6]: 30.8 µM (active)
- Potency [13]: inactive
- Potency [7]: inactive
- Potency [8]: inactive
- Potency [14]: inactive
- Potency [15]: inactive
- Potency [16]: 12.3 µM (active)
- Potency [17]: inactive
- Potency [19]: inactive
